Assay [1] in a line: NCI Yeast Anticancer Drug Screen. Data for the rad50 strain (AID 155).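 Also: 0% = growth of vehicle-only cultures of the same strain.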 To be noted: S. cerevisiae rad50 strain growth inhibition, active compounds read high. In outline:
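Readout: growth inhibition relative to vehicle-treated cultures. Compound exposure was carried out in a genetically defined yeast strain deficient in DNA damage repair.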

A short description of assay [2]: NCI Yeast Anticancer Drug Screen. Data for the mec2-1 strain (AID 157). Conditions: S. cerevisiae mec2-1 strain, active compounds read high. In short, it runs like this: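 Using mec2-1 yeast: add compound, measure growth, express inhibition versus vehicle-treated cultures.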
Assay [3] in a line: NCI Yeast Anticancer Drug Screen. Data for the sgs1 mgt1 strain (AID 161).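 Also: 0% = growth of cultures given vehicle only.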 Conditions: S. cerevisiae sgs1 mgt1 strain, active compounds read high. In outline: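 Percent growth inhibition was derived by comparing compound-exposed mutant yeast with vehicle-exposed cultures. The strain carries alterations in DNA damage repair.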
The nature of assay [4]: NCI Yeast Anticancer Drug Screen. Data for the cln2 rad14 strain (AID 165).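 Also: 0% = growth equal to vehicle treated cultures.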 To be noted: S. cerevisiae cln2 rad14 strain, active compounds read high. In outline:
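Yeast strain cln2 rad14, bearing defects in cell cycle control and DNA repair, serves as the test system; values reflect growth inhibition compared with vehicle.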

Assay [5] is described as follows: NCI Yeast Anticancer Drug Screen. Data for the bub3 strain (AID 167). To be noted: S. cerevisiae bub3 mutant strain, active compounds read high. In short, it runs like this: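 Readout: yeast growth inhibition, expressed relative to vehicle-only wells. The test organism is a mutant strain from a panel with lesions in DNA repair or checkpoint genes.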
Assay [6] is described as follows: NCI Yeast Anticancer Drug Screen. Data for the mlh1 rad18 strain (AID 175). To be noted: S. cerevisiae mlh1 rad18 strain growth inhibition, active compounds read high. In short, it runs like this:
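Steps: expose repair-defective yeast to compound; measure growth; express inhibition against vehicle-treated controls.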

Setting [7] is: at 5.0 µM (retest, dose inferred, filed as 0.5).
The mark [8] stands for this setting: at 50.0 µM (retest, dose inferred, filed as 5.0).

About 79,000 compounds went through this panel and 15% of them were active in at least one assay; those are over-represented in the sample as a whole. Unmarked numbers belong to inactive results. Active and inactive are the calls of the source. Rule as the data show it: active = growth inhibition above about 70%; inactive = the rest.

Consider `COC(=O)c1ccc(C)cc1CC1Cc2cc(C)ccc2C1=O` (configuration not stated), for which the growth inhibition in assay [1] (setting [7]) is 5%; in assay [1] (setting [8]), 54%; in assay [1] (at 50.0 µM), 36.1%; in assay [2] (setting [7]), -21%; in assay [2] (setting [8]) it was 56%; in assay [2] (at 50.0 µM), 56.1%. Moreover, the growth inhibition was -31% in assay [3] (setting [7]); 68% in assay [3] (setting [8]); 73.9% (active) in assay [3] (at 50.0 µM); 21% in assay [4] (setting [7]); 53% in assay [4] (setting [8]); 71.8% (active) in assay [4] (at 50.0 µM). The growth inhibition was -34% in assay [5] (setting [7]); 49% in assay [5] (setting [8]); 64.2% in assay [5] (at 50.0 µM); -12% in assay [6] (setting [7]); 85% (active) in assay [6] (setting [8]); 70.7% (active) in assay [6] (at 50.0 µM).

`NC(=O)C1CCN(N=Nc2c(-c3ccccc3)n[nH]c2-c2ccccc2)CC1`: the growth inhibition in assay [1] (setting [7]) is 79% (active); in assay [1] (setting [8]) it was 99% (active); in assay [1] (at 50.0 µM) it was 99.4% (active); in assay [2] (setting [7]) it was 99% (active); in assay [2] (setting [8]), 100% (active); in assay [2] (at 50.0 µM) it was 99.5% (active). The growth inhibition in assay [3] (setting [7]) was 99% (active); in assay [3] (setting [8]) it was 100% (active); in assay [3] (at 50.0 µM) it was 99.5% (active); in assay [4] (setting [7]) it was 99% (active); in assay [4] (setting [8]), 99% (active); in assay [4] (at 50.0 µM) it was 99.3% (active). The growth inhibition in assay [5] (setting [7]) is 99% (active); in assay [5] (setting [8]), 99% (active); in assay [5] (at 50.0 µM) it was 99.5% (active); in assay [6] (setting [7]) it was 99% (active); in assay [6] (setting [8]), 99% (active); in assay [6] (at 50.0 µM), 99.2% (active).

In the case of `CCC(Sc1ccccc1[N+](=O)[O-])[N+](=O)[O-]` (configuration not stated), the growth inhibition in assay [1] (setting [7]) is 1%; in assay [1] (setting [8]), 0%; in assay [1] (at 50.0 µM), 88.7% (active); in assay [2] (setting [7]), 0%; in assay [2] (setting [8]), -4%; in assay [2] (at 50.0 µM), 90.8% (active). In addition, the growth inhibition was 3% in assay [3] (setting [7]); -1% in assay [3] (setting [8]); 49.1% in assay [3] (at 50.0 µM); -2% in assay [4] (setting [7]); -6% in assay [4] (setting [8]); 43.7% in assay [4] (at 50.0 µM). For the same molecule, the growth inhibition in assay [5] (setting [7]) was 0%; in assay [5] (setting [8]) it was -11%; in assay [5] (at 50.0 µM), 97.1% (active); in assay [6] (setting [7]), -1%; in assay [6] (setting [8]) it was 1%; in assay [6] (at 50.0 µM) it was 55.1%.

For `Cc1c(N)nc(C2CC(=O)N2CC(N)C(N)=O)nc1C(=O)NC(C(=O)NC(C)C(O)C(C)C(=O)NC(C(=O)NCCc1nc(-c2nc(C(=O)NCCNCC(C)O)cs2)cs1)C(C)O)C(OC1OC(CO)C(O)C(O)C1OC1OC(CO)C(O)C(OC(N)=O)C1O)c1cnc[nH]1` (configuration not stated), the growth inhibition in assay [1] (setting [7]) is 94% (active); in assay [1] (setting [8]), 97% (active); in assay [1] (at 50.0 µM), 92.7% (active); in assay [2] (setting [7]), 82% (active); in assay [2] (setting [8]) it was 99% (active); in assay [2] (at 50.0 µM) it was 93.3% (active). The growth inhibition in assay [3] (setting [7]) is 87% (active); in assay [3] (setting [8]), 98% (active); in assay [3] (at 50.0 µM), 93.3% (active); in assay [4] (setting [7]), 61%; in assay [4] (setting [8]), 92% (active); in assay [4] (at 50.0 µM), 90.6% (active). The growth inhibition in assay [5] (setting [7]) was 77% (active); in assay [5] (setting [8]), 96% (active); in assay [5] (at 50.0 µM) it was 93.8% (active); in assay [6] (setting [7]), 97% (active); in assay [6] (setting [8]), 98% (active); in assay [6] (at 50.0 µM), 92.5% (active).

As for `COc1cc(/C=C2/N=C(c3ccccc3)N(C3=NNC4(C(=O)N3)c3ccccc3-c3ccccc34)NC2=O)ccc1O`, the growth inhibition in assay [1] (setting [7]) is 4%; in assay [1] (setting [8]), 3%; in assay [1] (at 50.0 µM) it was 36.5%; in assay [2] (setting [7]), -1%; in assay [2] (setting [8]), 7%; in assay [2] (at 50.0 µM), -5.05%. Moreover, the growth inhibition in assay [3] (setting [7]) is 6%; in assay [3] (setting [8]) it was 14%; in assay [3] (at 50.0 µM) it was 7.55%; in assay [4] (setting [7]), 3%; in assay [4] (setting [8]), 1%; in assay [4] (at 50.0 µM), -46.6%. Further, the growth inhibition in assay [5] (setting [7]) was -2%; in assay [5] (setting [8]), -7%; in assay [5] (at 50.0 µM), 27.4%; in assay [6] (setting [7]) it was -17%; in assay [6] (setting [8]), 11%; in assay [6] (at 50.0 µM), 20.5%.

Take `CC(=O)O[C@H]1CC[C@]2(C)C34OC3C[C@]3(C)[C@@H](C(C)=O)CC[C@H]3[C@]43C=C[C@@]2(C1)C1C(=O)OC(=O)C13` (some centres not stated): the growth inhibition in assay [1] (setting [7]) was 10%; in assay [1] (setting [8]), 60%; in assay [1] (at 50.0 µM), 88.2% (active); in assay [2] (setting [7]), 6%; in assay [2] (setting [8]), 45%; in assay [2] (at 50.0 µM), 89.9% (active). Moreover, the growth inhibition in assay [3] (setting [7]) was 5%; in assay [3] (setting [8]), 48%; in assay [3] (at 50.0 µM), 75.9% (active); in assay [4] (setting [7]) it was 0%; in assay [4] (setting [8]), 34%; in assay [4] (at 50.0 µM) it was 84.2% (active). Further, the growth inhibition is 2% in assay [5] (setting [7]); 42% in assay [5] (setting [8]); 92.4% (active) in assay [5] (at 50.0 µM); -2% in assay [6] (setting [7]); 85% (active) in assay [6] (setting [8]); 93.2% (active) in assay [6] (at 50.0 µM).

As to `COC(=O)c1ccc(SCC(=O)c2ccc([N+](=O)[O-])o2)cc1`, the growth inhibition in assay [1] (setting [7]) is 4%; in assay [1] (setting [8]), 90% (active); in assay [1] (at 50.0 µM) it was 97% (active); in assay [2] (setting [7]) it was 4%; in assay [2] (setting [8]), 98% (active); in assay [2] (at 50.0 µM), 98% (active). For the same molecule, the growth inhibition in assay [3] (setting [7]) was 5%; in assay [3] (setting [8]), 81% (active); in assay [3] (at 50.0 µM), 79.3% (active); in assay [4] (setting [7]), -4%; in assay [4] (setting [8]) it was 96% (active); in assay [4] (at 50.0 µM), 95.3% (active). Also, the growth inhibition in assay [5] (setting [7]) is -5%; in assay [5] (setting [8]), 46%; in assay [5] (at 50.0 µM), 60.4%; in assay [6] (setting [7]) it was 2%; in assay [6] (setting [8]) it was 79% (active); in assay [6] (at 50.0 µM), 98.5% (active).

With `CCn1c2ccccc2c2ccc(N=Nc3ccc(N(C)C)cc3)cc21`, the growth inhibition is 34% in assay [1] (setting [7]); 92% (active) in assay [1] (setting [8]); 77% (active) in assay [1] (at 50.0 µM); 19% in assay [2] (setting [7]); 94% (active) in assay [2] (setting [8]); 78.5% (active) in assay [2] (at 50.0 µM). Besides, the growth inhibition in assay [3] (setting [7]) is 6%; in assay [3] (setting [8]), 92% (active); in assay [3] (at 50.0 µM), 79.5% (active); in assay [4] (setting [7]) it was 15%; in assay [4] (setting [8]), 84% (active); in assay [4] (at 50.0 µM) it was 85.7% (active). For the same molecule, the growth inhibition is 10% in assay [5] (setting [7]); 92% (active) in assay [5] (setting [8]); 82.3% (active) in assay [5] (at 50.0 µM); 18% in assay [6] (setting [7]); 93% (active) in assay [6] (setting [8]); 83.4% (active) in assay [6] (at 50.0 µM).

Regarding `CCC/C=C1/OC(=O)C2=C[C@H]3CC[C@]21[C@]1(OC(=O)C2=C1CCC=C2)[C@H]3CCC`, the growth inhibition in assay [1] (setting [7]) is 0%; in assay [1] (setting [8]), 96% (active); in assay [1] (at 50.0 µM) it was 88.2% (active); in assay [2] (setting [7]) it was 14%; in assay [2] (setting [8]), 97% (active); in assay [2] (at 50.0 µM), 88.9% (active). The growth inhibition is 17% in assay [3] (setting [7]); 96% (active) in assay [3] (setting [8]); 87.8% (active) in assay [3] (at 50.0 µM); -6% in assay [4] (setting [7]); 96% (active) in assay [4] (setting [8]); 86.9% (active) in assay [4] (at 50.0 µM). For the same molecule, the growth inhibition in assay [5] (setting [7]) is 2%; in assay [5] (setting [8]), 93% (active); in assay [5] (at 50.0 µM), 88.3% (active); in assay [6] (setting [7]), 14%; in assay [6] (setting [8]), 95% (active); in assay [6] (at 50.0 µM), 90.5% (active).

Source of the values: PubChem BioAssay (NCI).
